Test results from PubChem BioAssay AID686971 (National Center for Advancing Translational Sciences (NCATS), 2013).
The whole screen tested about 360,000 compounds, of which about 7,500 (2.1%) were called active. Inconclusive results (about 8%) are left out. Calls come from the whole dose curve; as a rule, active = well fitted cell-killing curve with a large enough effect; inconclusive = small, poorly fitted or top-dose-only effect, or effect the other way, or another doubt; inactive = no such curve, though single readings can be large or run the other way. Shown is part of a subset that was picked to be rich in actives. Where a call stands in place of a potency, no number is given.

Assay: qHTS for induction of synthetic lethality in tumor cells producing 2HG: qHTS for the HT-1080-IDH1KD cell line
Conditions: HT-1080 IDH1 knockdown viability, ATP luminescence, 48 h; series mostly up to 46.1 µM
From the text: Unbiased genomic sequencing for 22 glioma genomes found recurrent mutation of IDH1 on chromosome 2q33, a gene encoding the cytosolic isoform of IIDH1 associated with the tri-carboxylic acid cycle (TCA) that catalyzes the oxidative decarboxylation of isocitrate, yielding alpha-ketoglutarate and CO2 via NADP+ to NADPH conversion. Subsequent studies confirmed the recurrent IDH mutations in up to 70% of secondary gliomas and in 10% of AML cases. In addition, the somatic mutation of cancer-associated IDH1 is a point mutation resulting in various amino-acid substituents at Arginine132 (IDH1 R132), a key residue found in the enzyme's active site that when mutated, results in the loss-of-function in metabolizing isocitrate but confers a gain-of-function to produce the oncometabolite 2-hydroxyglutarate (2HG). This in effect defines IDH1 as an oncogene and provides an extraordinary opportunity to discover chemical probes against mutant IDH1 that may translate into much needed new therapies for glioma and AML patients.
This assay aims to perform a synthetic-lethal screen for chemical probes specific for 2HG-producing tumor cells using matched paired cell lines (1) HT-1080-NT fibrosarcoma cell line that overproduces 2HG and (2) HT-1080-IDH1KD cell line which has IDH1 expression knocked-down. Desirable compounds are toxic to the NT fibrosarcoma cell line but not to the IDH1KD cell line. The data in this AID corresponds to the results of the qHTS against the HT-1080 IDH1KD cell line.
[1] Dang L, Jin S, Su SM. IDH mutations in glioma and acute myeloid leukemia. Trends of Mol Med. 2010; 16(9): 387-97.
[2] Dang L et al. Cancer-associated IDH1 mutations produce 2-hydroxyglutarate. Nature. 2010; 465(7300):966.
Molecular Libraries Probe Production Centers Network [MLPCN]
NIH Chemical Genomics Center [NCGC]
Assay Submitter (PI): Lenny Dang Ph.D., Agios Pharmaceuticals
Suspensions of trypsinized HT-1080-IDH1KD cells were dispensed into white, tissue culture-treated, solid 1536-well plates at 5uL/well (750 cells/well final concentration) in RPMI medium supplemented with 5% FBS. Plates were incubated at 37 degrees C for 2 hours, after which 23 nL of compounds or DMSO were delivered to each well using a pin tool. Plates were then incubated at 37 degrees C for an additional 48 hours. CellTiter-Glo viability reagent (Promega) was dispensed into wells (2.5uL/well) and incubated at room temperature for 10 minutes. The plates were measured on a PerkinElmer ViewLux plate reader for luminescent signal (clear filter, 1 sec exp.). DMSO-treated control wells and media-only (no cells) control wells were used to normalize %Activity of identified toxic compounds; DMSO-treated wells corresponded to 0%Activity (100% viability), while media-only controls were used to normalize 100%Activity (0% viability). To minimize variability between cell lines, both HT-1080-NT and HT-1080-IDH1KD lines were dispensed and treated with identical compound series in single batches.
Concentration-response curves were fitted to the signals arising from the resulting luminescence. The concentration-effect curves were then classified based on curve quality (r2), response magnitude and degree of measured activity, and compounds were subsequently categorized based on their curve class.
Potency is the fitted concentration of half-maximal effect.

SMILES	Potency
CCNC(=O)C1(C)CCCN(Cc2noc(-c3ccccc3OC)n2)C1 (stereo not drawn)	inactive
COc1ccc(-c2n[nH]c(C)c2-c2ccc(OC)c(OC)c2)c(O)c1	18.4 µM (active)
COc1ccc(-n2c(-c3ccc(Cl)cc3)n[nH]c2=S)c(OC)c1	inactive
CC1CN(C(=O)c2ccc([N+](=O)[O-])s2)CC(C)O1 (stereo not drawn)	inactive
COC(=O)[C@]12CCCCC=C1N(Cc1ccco1)C(=O)[C@H](CC(=O)NCCCCc1ccccc1)C2	inactive
COc1ccc(NC(=O)CN2C(=O)NC(C)(c3ccccc3)C2=O)cn1 (stereo not drawn)	inactive
CC(OC(=O)c1ccc2ccccc2n1)C(=O)c1ccccc1 (stereo not drawn)	inactive
Cc1cc(C)c(-c2c(O)c3ccccc3n(C)c2=O)c(C)c1	inactive
COc1cc(Br)cc(/C=N/c2ncn[nH]2)c1O	15.8 µM (active)
Cn1cc(CN2CCC(C(O)CCc3ccccc3)CC2)c(-c2ccccc2F)n1 (stereo not drawn)	inactive
O=c1[nH]c(CCl)nc2cc(-c3ccc(Cl)cc3)sc12	11.6 µM (active)
CCCCc1ccc(S(=O)(=O)NC(=O)C2(C)CCN2C(=O)c2ccccc2)cc1 (stereo not drawn)	inactive
COc1cc2c(cc1OC)CN(C(=O)c1cc(=O)c3ccccc3o1)CC2	5.8 µM (active)
CCNC(=O)c1cc2c(c(-c3cccc(-c4cncnc4)c3)n1)[C@H](CCO)N(C(C)=O)C2	inactive
COc1ccc(-c2nnc(SC(=O)N3c4ccccc4Sc4ccccc43)o2)cc1	11.2 µM (active)
COc1ccccc1NC(=O)C(CC(=O)O)Cc1cc(C)cc(C)c1 (stereo not drawn)	inactive
O=C(CO/N=C/c1ccccc1O)NNC(=O)c1ccccc1Cl	inactive
O=c1c2sccc2nc(SCc2cc(=O)n3ccccc3n2)n1-c1ccc(Br)cc1	inactive
Cc1nc(/N=C(\N)NC(=O)NC2CCCCC2)nc2ccccc12	14.6 µM (active)
Nc1ncnc2c1ncn2[C@@H]1O[C@H](C(=O)N2CCSC2)[C@@H](O)[C@H]1O	inactive
O=C(c1ncn2c1c(=O)[nH]c1ccccc12)N1CCc2ccccc2C1	inactive
CCOc1ncccc1C(=O)Nc1ccc2c(c1)OCCO2	inactive
CC(C)Oc1cc(F)ccc1-c1cc(C(=O)Nc2ccc(F)cc2)[nH]n1	inactive
CO[C@@H]1CN(C)C(=O)c2cc(NC(=O)Nc3cc(F)ccc3F)ccc2OC[C@H](C)N(C(=O)c2ccccn2)C[C@@H]1C	inactive
Cc1c(/C=N\NC(=O)c2cc3ccccc3o2)c2ccccc2n1C	18.4 µM (active)

SMILES	Potency
O=C(Nc1nnc(-c2ccco2)o1)c1ccc(S(=O)(=O)N2CCOCC2)cc1	inactive
CCN1C(=O)[C@@H]2[C@@H]3CN(S(=O)(=O)c4ccccc4C)[C@@H](c4ccc(Cl)cc4)[C@@H]3C(=O)C[C@@H]2C1=O	inactive
N=C1C(c2nc3ccccc3s2)=C(O)CN1NC(=O)c1ccc([N+](=O)[O-])cc1	20.6 µM (active)
CCOC(=O)c1c(NC(=O)COC(=O)c2ccc(S(=O)(=O)C(F)F)cc2)sc(C(=O)N(C)C)c1C	inactive
CC(Nc1nc(C(F)(F)F)nc2ccccc12)c1cccs1 (stereo not drawn)	16.4 µM (active)
CCN(CC)C(=O)C1=C(C)N(Cc2ccc(F)cc2)C(=O)C(CC(=O)NC2CCCC2)C1 (stereo not drawn)	inactive
Cc1ccc(-c2cc(=O)c3ccc(F)cc3[nH]2)cc1	inactive
Cc1ccc([C@@H]2CC(=O)[C@@H]3CN(S(=O)(=O)c4ccc(C)cc4)[C@H](c4ccccc4F)C[C@@H]3N2S(=O)(=O)c2ccc(Cl)cc2)cc1	inactive
COc1cc(F)ccc1-c1cc(C(=O)NCC2CCCCC2)[nH]n1	inactive
COc1ccccc1CNC(=O)c1cc(=O)c2ccccc2o1	inactive
Cc1ccc2nc(/C(C#N)=C\c3ccc(OC(=O)c4cccs4)cc3)[nH]c2c1	7.94 µM (active)
Cc1cc2nc(-c3ccc(F)cc3)c(Cc3ccsc3)n2c(C)c1Br	inactive
COc1ccc(C(CCN(Cc2ccc(OC)c(OC)c2)C(=O)CCl)c2ccccc2)cc1 (stereo not drawn)	16.4 µM (active)
COCCCNC(=O)c1ccc(-c2c(C)noc2C)c2ccoc12	inactive
Cc1cc(NC(=O)c2ccc(F)cc2)ccc1NC(=O)c1ccco1	inactive
C[C@@H]1CN([C@@H](C)CO)S(=O)(=O)c2ccc(-c3ccc(C(=O)N(C)C)cc3)cc2O[C@@H]1CN(C)Cc1ccccc1C(=O)O	inactive
CCCCN1CC(N2CCN(Cc3cccc(C)c3)CC2)CS1(=O)=O (stereo not drawn)	inactive
Brc1ccc2nc(-c3ccccc3)c(Cc3ccccc3)n2c1	inactive
CCCNC(=O)C1(C)CCN(Cc2csc(-c3ccc(Cl)cc3)n2)C1 (stereo not drawn)	inactive
COc1cc(C(=O)Nn2c(CC(C)C)nc3ccccc3c2=O)cc(OC)c1OC	inactive
CCn1c(C(O)c2cc(OC)ccc2OC)nc2ccccc21 (stereo not drawn)	inactive
CN(Cc1ccc(C(F)(F)F)cc1)C(=O)[C@H]1O[C@@H](n2cnc3c(N)ncnc32)[C@H](O)[C@@H]1O	inactive
CN(/N=C/c1ccccc1)C(=S)c1ccccc1	inactive
COc1cc2c(cc1OC)CN(CC(=O)Nc1ccc(F)cc1)CC2	inactive
O=C(COc1ccc(Br)cc1)OCC(=O)c1ccc[nH]1	inactive

SMILES	Potency
Cc1ccc(NC(=S)N(CCCN2CCCC2)Cc2cccn2Cc2ccc(Cl)cc2)cc1	23.1 µM (active)
CN(c1ccccc1)S(=O)(=O)c1cc(C(=O)Nc2nc3ccccc3[nH]2)ccc1Cl	inactive
COc1ccc(NC(=O)CCCOc2ccc(C(C)=O)cc2)cc1S(=O)(=O)N1CCCCC1	inactive
COc1ccc(NC2CCCN(C(=O)c3ccccc3-c3ncc[nH]3)C2)cc1 (stereo not drawn)	inactive
CN(c1ccccc1)S(=O)(=O)c1ccc(C(=O)NCc2cccnc2)cc1	inactive
CCOC(=O)N1CCN(C(=O)C2CCN(S(=O)(=O)c3cc(Cl)ccc3OCC)CC2)CC1	inactive
C[C@@H]1CN([C@@H](C)CO)C(=O)CCCn2nncc2CO[C@H]1CN(C)Cc1ccc(C(F)(F)F)cc1	inactive
CCOC(=O)COc1nc(C)cc(C(F)(F)F)c1C#N	inactive
COc1ccc(Cn2c(=O)oc3ccccc32)cc1	inactive
COc1ccc(CCNC(=O)Nc2ccc3c(c2)c(=O)n(C)n3C)cc1OC	inactive
Cc1ccc(N(Cc2cc(=O)[nH]c3ccccc23)C(=O)CCl)cc1	20.6 µM (active)
CCN1CCN(C(=O)CSc2ccc(C)cc2)CC1	inactive
Cn1c(Nc2ccc(F)cc2)nc2cc(-c3ccsc3)sc2c1=O	inactive
CCOC(=O)[C@]12CCC=C1N(CCC1=CCCCC1)C(=O)[C@H](CC(=O)NCc1ccc(C)o1)C2	inactive
O=C(c1snnc1-c1ccccc1)N1CCOCC1	inactive
C[C@@H](NC(=O)OC(C)(C)C)c1nnc(S(=O)(=O)Cc2ccccc2)o1	18.4 µM (active)
O=C(Nc1ccc2c(c1)CCC2)c1cccc(S(=O)(=O)N2CCN(c3ccc(F)cc3)CC2)c1	inactive
COc1ccc(-n2nnnc2-c2nc3ccccc3s2)cc1	inactive
CCCNC(=O)C[C@@H]1CC[C@@H]2[C@H](COC[C@H](O)CN2C(=O)c2cc(Cl)cc(Cl)c2)O1	inactive
CCS(=O)(=O)Nc1ccc(C2=NN(C(C)=O)C(c3cccs3)C2)cc1 (stereo not drawn)	16.4 µM (active)
CCc1nc2ccc(C(=O)NCCNC(C)=O)cn2c1N(CC)Cc1cccc(Br)c1	inactive
Cc1cc(NC(=O)CCC(=O)N(c2cccc(F)c2)C(C(=O)NC2CCCC2)c2ccncc2)no1 (stereo not drawn)	inactive
CCCC(=O)N1CCC1(C)C(=O)NCc1ccc(C(C)C)cc1 (stereo not drawn)	inactive
Cc1ccc(S(=O)(=O)N2CCC(=O)N([C@H](COCc3ccccc3)C(C)C)CC2)cc1	inactive
CC(=O)Nc1ccc(S(=O)(=O)NNC(=O)CCc2ccccc2)cc1	inactive

SMILES	Potency
C[C@@H]1CN([C@@H](C)CO)C(=O)c2cc(NS(C)(=O)=O)ccc2O[C@@H](C)CCCCO[C@H]1CN(C)C(=O)Nc1ccc2c(c1)OCO2	inactive
COC(=O)c1ccc(-c2c(-c3ccccc3)ncc3cc(OC)c(OC)cc23)cc1	inactive
CCCCC(=O)NC(c1ccc(OC)c(OC)c1)c1ccc2cccnc2c1O (stereo not drawn)	2.91 µM (active)
Cc1cccc(S(=O)(=O)N(C)C[C@@H]2OCc3cnnn3CCCC(=O)N([C@H](C)CO)C[C@@H]2C)c1	inactive
CCOc1cc(C=NNC(=O)CCCC(=O)NN=Cc2ccc(O)c(OCC)c2)ccc1O	inactive
CC1CN(C(=O)CCC(=O)NCc2cccnc2)c2ccccc2O1 (stereo not drawn)	inactive
COc1cccc(CNc2nc(NCc3cccs3)nc3ccsc23)c1	23.1 µM (active)
COc1ccc(CCNC(=O)Cc2ccc(C)cc2)cc1OC	inactive
Cc1cccc(C(=O)OCC(=O)Nc2sccc2C(N)=O)c1C	inactive
NS(=O)(=O)c1ccc(NC(=O)CSc2nnc3c(n2)[nH]c2ccccc23)cc1	inactive
CCn1cc(CN2CCC(n3nccc3NC(=O)CCCc3ccccc3)CC2)c(C)n1	inactive
CC[C@]1(O)C[C@@H]2CN(CCc3c([nH]c4ccccc34)[C@@](C(=O)OC)(c3cc4c(cc3OC)N(C)[C@H]3[C@@](O)(C(=O)OC)[C@H](OC(C)=O)[C@]5(CC)C=CCN6CC[C@]43[C@@H]65)C2)C1	0.0366 µM (active)
CCc1nc2ccc(C(=O)Nc3cc(-c4ccccc4)ccc3OC)cn2c1N(CC)CC(=O)N(C)C	inactive
Cc1cc(C)n(-c2nc(C(F)(F)F)nc3ccccc23)n1	inactive
Cc1ccc(S(=O)(=O)N2[C@@H](Cc3ccccc3)CO[C@H]2CC(=O)OCc2ccccc2)cc1	inactive
CC(=O)Nc1c(-c2ccc(C)cc2)nc2ccc(Cl)cn12	inactive
CCC(C)(C)c1ccc(OCC(=O)N(C)C)c(C(C)(C)CC)c1	20.6 µM (active)
O=C(CCCN1CCc2[nH]c3ccc(F)cc3c2C1)c1ccc(F)cc1	20.6 µM (active)
N#Cc1ccc(C(C(=O)NCc2ccccc2)n2c(=O)c(-c3ccco3)nc3ccccc32)cc1 (stereo not drawn)	inactive
Nc1ncnc2c1ncn2[C@@H]1O[C@H](C(=O)N2CCCN(Cc3ccccc3F)CC2)[C@@H](O)[C@H]1O	inactive
Cc1ccc(SCC(=O)N2CCN(c3ccc(F)cc3)CC2)cc1	inactive
Cc1ccc(C(=O)Nc2ncccc2C)cc1S(=O)(=O)N1CCOCC1	inactive
CCc1ccccc1NC(=O)[C@@H]1CCC(=O)N1C1OC(=O)c2c1ccc(OC)c2OC (stereo partly drawn)	inactive
